“And” between values parts separate entries of the source, which are not always exact repeats. Equal values may be shown once. In all, about 320,000 compounds went through this assay and about 2,100 (0.66%) were called active. Roughly 53% stayed inconclusive and do not appear here. The call rests on the fitted dose curve; in most records, active means well fitted inhibition curve with a large enough effect in the signal ratio, with a control signal flat (not every such curve was filed as active); inconclusive means small, poorly fitted or top-dose-only effect, or effect the other way, or a change in a side signal; inactive means flat fitted curve, though single readings scatter; the % refers to the signal ratio. Shown is part of a subset that was picked to be rich in actives.
Potency means the concentration at half of the fitted maximal effect.

The nature of the experiment: qHTS Assay for Lipid Storage Modulators in Drosophila S3 Cells.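 On cell number change: cells counted by Cell Tracker Red CMTPX staining in the red channel.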 On lipid storage change, negative = inhibition: on the % scale 0 is the no-effect control and ±100 the full control effect. Conditions: BODIPY lipid droplet fluorescence, 18-24 h, cells fed with added oleic acid; cell number change: measured here: cell count max response; series mostly up to 46.1 µM; lipid storage change, negative = inhibition: at the top concentration. The source says:
NIH Molecular Libraries Probe Production Centers Network [MLPCN] NIH Chemical Genomics Center [NCGC] MLPCN Grant: 1 R03 MH085686-01 Assay Submitter (PI): Beller, Mathias; Max-Planck-Institut fur Biophysikalische Chemie NCGC Assay Overview: Storing lipids as a reservoir for energy or the anabolism of elementary metabolites is a common feature of probably all cells and is conserved from bacteria to humans. The universal cellular lipid storage organelle is the so-called lipid storage droplet (LD). Although ubiquitous, LDs share a simple structure composed of a hydrophobic core that harbors the storage lipids, which is shielded by a droplet-specific phospholipid monolayer to which proteins are attached. The current model of LD biogenesis involves an incorporation of the lipid core into the membrane leaflets of the endoplasmic reticulum (ER) followed by a subsequent budding-like maturation of a LD, which ultimately pinches off. Once released, LD volume can increase by localized lipogenesis or fusion of existing droplet. Storage lipids are re-mobilized enzymatically by lipase activity. Lipase regulation in the adipocyte is heavily studied and involves multiple components including catecholamine signaling, the LD-associated proteins Perilipin and comparative gene identification (CGI-58) and at least two lipases named hormone sensitive lipase (HSL) and adipocyte triglyceride lipase (ATGL). LD regulation outside of the adipocyte is poorly understood and only few components are known. However, there is an urgent need to learn more about ectopic fat depots as mislocalized storage of lipids, for example in the liver or muscle, is an eminent health problem associated with insulin resistance or the metabolic syndrome. We developed a laser-scanning cytometer assay to enable 1,536-well screening and combined the results of the small molecules screen with an RNAi database based on lipid storage.
Triacsin C (Sigma-Aldrich T-4540), an inhibitor of long-chain fatty acyl CoA synthetase that blocks synthesis of triglycerides, was used as a positive control for lipid under-storage. A total of 23 nL of compound solution of different concentrations were transferred to the assay plates using a Kalypsys pin tool equipped with a 1,536-pin array containing 10-nL slotted pins (FP1S10, 0.457-mm diameter, 50.8 mm long; V&P Scientific). One microliter of oleic acid (400 uM) was added, and the plate was lidded with stainless steel rubber gasket lined lids containing pinholes. […] Fluorescence was detected by excitation of the fluorophores with a 488-nm laser on an Acumen Explorer (TTP Lab Tech). The total intensity in channel 2 (500-530 nm) reflected lipid droplet accumulation. Cells were detected using channel 3 (575-640 nm) with 5-um width and 100-um depth filters. The ratio of the number of objects in PMT channel 2 over the number of objects in PMT channel 3 was also calculated. Percent activity was computed relative to an internal control (100% inhibited lipid droplet deposition due to the presence of 20 uM Triacsin C), which was added to 32 wells/plate.
As for `O=S(=O)(N/N=C/c1cccnc1)c1ccc(Cl)c(Cl)c1`, the “lipid storage change, negative = inhibition” value was -1.88% (inactive) and the cell number change is 4.73%.

With `Cc1ccc(-c2nnn(CC(=O)N3C(C)CCCC3C)n2)cc1` (stereo unspecified), the Potency is 10.3 µM (active) and the cell number change turned out to be -11%.

In the case of `COc1ccc(CC(NC(C)=O)C(=O)NC2CCN(C(=O)c3cccc(Cl)c3)CC2)cc1OC` (stereo unspecified), the “lipid storage change, negative = inhibition” value is -3.02% (inactive) and the cell number change is -1.21%.

For `CCS(=O)(=O)c1ncc(Cl)c(C(=O)Nc2ccc(S(=O)(=O)N3CCC(C)CC3)cc2)n1`, the Potency is 1.3 µM (active) and the cell number change is -22.6%.

For the molecule `CCCc1nc(SCC(=O)N2CCc3ccccc3C2)c2ccccc2n1`, the “lipid storage change, negative = inhibition” value was -4.35% (inactive) and the cell number change is -13.9%.

Turning to `COC(=O)c1ccccc1NC(=O)CCNC(=O)Cn1cnc2ccccc2c1=O`, the “lipid storage change, negative = inhibition” value was -6.58% (inactive) and the cell number change came out at -2.73%.

For `CC(NC(=O)COC(=O)CNC(=O)c1ccc(-c2ccccc2)cc1)c1ccccc1` (stereo unspecified), the molecule was called inactive and the cell number change turned out to be 0.973%.

As for `COCCCNCCCOc1ccc(C)cc1Br`, the “lipid storage change, negative = inhibition” value is 9.41% (inactive) and the cell number change was -14.3%.

Turning to `CCO[C@H]1OC(C(=O)N2CCN(C)CC2)=C[C@@H](c2ccc(Br)cc2)[C@@H]1CCCO`, the “lipid storage change, negative = inhibition” value was 0.537% (inactive) and the cell number change was 4.76%.

For the molecule `CCc1cc2c(-c3ccccc3)cc(=O)oc2cc1OCC(=O)NCC1CCC(C(=O)O)CC1` (stereo unspecified), the “lipid storage change, negative = inhibition” value is -3.52% (inactive) and the cell number change was 22.7%.

As to `COc1cccc(NC(=O)CN(C)C(=O)CSc2nc(C)cc(C)n2)c1`, the “lipid storage change, negative = inhibition” value was 24.9% (inactive) and the cell number change stood at 1.93%.

For `COc1ccc(/C=N/NC(=O)c2nc(-c3ccccc3)cc(-c3ccccc3)n2)cc1`, the “lipid storage change, negative = inhibition” value is -12.8% (inactive) and the cell number change is -21.2%.

For `Clc1cccc(NC2=NCCC2)c1`, the Potency was 25.9 µM (active) and the cell number change was -7.84%.

Turning to `COc1ccc(C(=O)Oc2cc(/C=N/NS(=O)(=O)c3ccccc3)ccc2OC)cc1`, the outcome was inactive and the cell number change came to -2.45%.

With `COc1ccc(C(C)=O)cc1COC(=O)CNC(=O)c1ccc(Cl)cc1`, the “lipid storage change, negative = inhibition” value is -8.38% (inactive) and the cell number change is -0.097%.

As to `Cc1c(/C=N/NC(=O)c2cc(Br)ccc2O)c(=O)n(C)c(=O)n1C`, the Potency is 5.8 µM (active) and the cell number change is -6.52%.

Consider `O=c1c2ccccc2nc(SCc2nc3ccccc3s2)n1CCCO`, for which the “lipid storage change, negative = inhibition” value is 0.263% (inactive) and the cell number change is -14.5%.

Turning to `Cc1ccsc1CNC12CC3CC(CC(C3)C1)C2`, the “lipid storage change, negative = inhibition” value is 9.59% (inactive) and the cell number change is 10.4%.

For the molecule `O=C(NC(=O)c1c(Cl)cccc1Cl)Nc1ccc(Oc2cccnc2)nc1`, the “lipid storage change, negative = inhibition” value is 8.04% (inactive) and the cell number change amounted to 1.56%.

Consider `O=C(Nc1ccc(NC(=O)c2ccc(Cl)cc2Cl)cc1)c1ccc2c(c1)OCO2`, for which the Potency was 16.4 µM (active) and the cell number change was determined as -0.901%.

`CCc1cccc2c(C(=O)COC(=O)c3cccc(S(=O)(=O)N(C)C4CCCCC4)c3)c[nH]c12`: the “lipid storage change, negative = inhibition” value was -20% (inactive) and the cell number change came out at 6.53%.

In the case of `COc1ccc2c(c1)C(=O)N(c1ccc(C)cc1)C(=O)C2`, the “lipid storage change, negative = inhibition” value is -3.58% (inactive) and the cell number change amounted to 11.1%.

On to `O=C(NC(=S)NCc1ccco1)c1ccccc1`, for which the “lipid storage change, negative = inhibition” value was 7.18% (inactive) and the cell number change is 2.74%.

Regarding `COc1cccc(C2=NOC(C(=O)Nc3cccnc3Cl)C2)c1` (stereo unspecified), the “lipid storage change, negative = inhibition” value was 5.17% (inactive) and the cell number change is 3.11%.

As for `O=C(NC1CCOC1)c1ccc(OC2CCN(CCc3ccccc3)CC2)cc1` (stereo unspecified), the “lipid storage change, negative = inhibition” value is -5.98% (inactive) and the cell number change is -24%.

As for `CCCSc1nnc(CNS(=O)(=O)c2ccc(C)cc2)n1C`, the “lipid storage change, negative = inhibition” value is 2.69% (inactive) and the cell number change was -0.463%.

Consider `O=S(=O)(c1ccccc1)N1CCN(C2CCN(Cc3ccccc3)CC2)CC1`, for which the “lipid storage change, negative = inhibition” value was 2.03% (inactive) and the cell number change worked out at 9.59%.

As to `CN1CCS/C1=C\C=C1/SC(=S)N(CC(=O)O)C1=O`, the “lipid storage change, negative = inhibition” value was 21.7% (inactive) and the cell number change was 6.49%.

As for `Cc1ccc(S(=O)(=O)CNC(=O)c2ccccc2)cc1`, the “lipid storage change, negative = inhibition” value was 22.6% (inactive) and the cell number change came to 10%.

On to `COc1ccc(CCNC(=O)c2cc(-c3ccccc3O)n[nH]2)cc1OC`, for which the outcome was inactive and the cell number change was 4.36%.

In the case of `O=C(CNC(=O)c1ccncc1)N/N=C/c1cc(Br)ccc1O`, the “lipid storage change, negative = inhibition” value is -6.45% (inactive) and the cell number change was determined as -8.8%.

Turning to `Cc1nn(C(C)C(=O)O)c(C)c1[N+](=O)[O-]` (stereo unspecified), the “lipid storage change, negative = inhibition” value was -18.1% (inactive) and the cell number change is 3.58%.

As to `NC(=O)C1CCCN(Cc2ccc(Cl)cc2)C1` (stereo unspecified), the Potency is 29.1 µM (active) and the cell number change is -11.1%.

With `Cc1ccc(S(=O)(=O)c2c(C)cc(C)[nH]c2=O)c(C)c1`, the “lipid storage change, negative = inhibition” value was -7.93% (inactive) and the cell number change is 17.9%.

`COc1cccc(C2NC(=O)NC(C)=C2C(=O)Nc2cc(OC)ccc2OC)c1` (stereo unspecified): the “lipid storage change, negative = inhibition” value is 15.1% (inactive) and the cell number change came to 10.2%.

Regarding `CC(C)n1c(N2CCN(C(=O)NCc3ccccc3)CC2)nc2ccccc21`, the “lipid storage change, negative = inhibition” value is 4.69% (inactive) and the cell number change was -4.04%.

With `O=c1ncn(-c2ccccc2C(F)(F)F)c2ncccc12`, the “lipid storage change, negative = inhibition” value is 14.1% (inactive) and the cell number change is -1.22%.

For the molecule `COC(=O)c1cccc(NC(=O)CN2CCN(c3ccc(OC)cc3)CC2)c1`, the “lipid storage change, negative = inhibition” value is 21.8% (inactive) and the cell number change is 6.81%.

Turning to `COCCN(C(=O)c1ccco1)c1nnc(-c2ccc(F)cc2)s1`, the “lipid storage change, negative = inhibition” value was -8.18% (inactive) and the cell number change was 4.04%.

In the case of `CC(=O)Nc1ccc(OCCCNC(=O)c2c(-c3ccccc3)noc2C)cc1`, the “lipid storage change, negative = inhibition” value was -5.94% (inactive) and the cell number change is -3.99%.

Take `COC(=O)c1ccc(-n2c(C)nc(=O)c(-c3ccccc3)c2C)cc1`: the “lipid storage change, negative = inhibition” value is 11.3% (inactive) and the cell number change was 0.97%.

Turning to `COc1ccc(CCNC(=O)CN(C)S(=O)(=O)c2cccc3nsnc23)cc1OC`, the “lipid storage change, negative = inhibition” value was 1.44% (inactive) and the cell number change is 0.234%.

In the case of `COC(=O)c1c(NC(=O)c2ccco2)sc(C(=O)N2CCCC2)c1C`, the “lipid storage change, negative = inhibition” value is 19.5% (inactive) and the cell number change is -26.3%.

In the case of `Cc1cc(=O)n(C)c(=O)n1CCCCOc1cccc([N+](=O)[O-])c1`, the “lipid storage change, negative = inhibition” value is 11.3% (inactive) and the cell number change stood at 11.9%.

With `COc1ccc(S(=O)(=O)Nc2c(C(=O)O)[nH]c3ccccc23)cc1OC`, the “lipid storage change, negative = inhibition” value is 25.4% (inactive) and the cell number change came to 2.12%.

For the molecule `CCOC(=O)COc1ccc(S(=O)(=O)NCc2ccncc2)cc1`, the “lipid storage change, negative = inhibition” value is -23.8% (inactive).

Regarding `N#Cc1cccc(NC(=O)COc2ccc(-n3ccnc3)cc2)c1`, the “lipid storage change, negative = inhibition” value is 14.6% (inactive) and the cell number change is -13.2%.

In the case of `O=C(CN1CCN(Cc2ccccc2Cl)CC1)N/N=C/C=C\c1ccccc1[N+](=O)[O-]`, the molecule was classed as inactive and the cell number change was 0.435%.

Regarding `COCCC(=O)NC12CC3CC(CC(C3)C1)C2`, the “lipid storage change, negative = inhibition” value is -13.5% (inactive) and the cell number change was determined as -7.91%.

As for `Cc1cc(S(=O)(=O)N2CCN(CC(=O)NCCc3cccs3)CC2)ccc1Br`, the Potency is 6.51 µM (active) and the cell number change stood at -0.491%.

On to `CCCn1c(C(O)c2ccc(OC)cc2)nc2ccccc21` (stereo unspecified), for which the outcome was inactive and the cell number change was 0.04%.

As to `O=c1c([N+](=O)[O-])c(O)c2cccc3c2n1CCC3`, the “lipid storage change, negative = inhibition” value is 14.8% (inactive) and the cell number change was -0.265%.

With `FC(F)(F)c1cccc(NC(=S)NCC(c2cccnc2)N2CCOCC2)c1` (stereo unspecified), the “lipid storage change, negative = inhibition” value is 9.33% (inactive) and the cell number change amounted to -6.8%.

Turning to `O=C(CN1C(=O)S/C(=C\c2ccccc2)C1=O)NC1CCS(=O)(=O)C1` (stereo unspecified), the Potency was 20.6 µM (active).

In the case of `COc1ccccc1-n1cnnc1SCC(=O)N1CCOCC1`, the Potency was 0.0146 µM (active) and the cell number change was -10.4%.

Consider `CC1=C(C(=O)N2CCc3ccccc32)C2(CCC(C)CC2)OC1=O` (stereo unspecified), for which the “lipid storage change, negative = inhibition” value was -2.81% (inactive) and the cell number change is -7.54%.

For `CN(Cc1ccco1)c1ncnc2ccc(-c3ccoc3)cc12`, the Potency was -1.69% and -0.798%.

Turning to `CN(CC1CCCO1)S(=O)(=O)c1ccc(C(=O)Nc2ccc([N+](=O)[O-])cc2)cc1` (stereo unspecified), the Potency was 12.6 µM (active) and the cell number change came to -17.5%.

Consider `CN(C)c1nc(NCc2ccccc2)nc(N/N=C/c2ccc(Cl)cc2Cl)n1`, for which the result was inactive and the cell number change worked out at -26.7%.

As for `COc1ccc(-n2nnnc2SCC(=O)NNC(=O)c2ccc([N+](=O)[O-])cc2)cc1`, the “lipid storage change, negative = inhibition” value is 14.8% (inactive) and the cell number change is 9.64%.

`CCC(=O)Nc1nc(C)c(-c2csc(Nc3cccc(C(=O)O)c3)n2)s1`: the “lipid storage change, negative = inhibition” value was -13.5% (inactive) and the cell number change is 10.2%.

Turning to `COc1cc(S(=O)(=O)NCc2ccccc2)ccc1F`, the “lipid storage change, negative = inhibition” value was -1.58% (inactive) and the cell number change is 6.61%.

(Values after PubChem BioAssay AID2685 (National Center for Advancing Translational Sciences (NCATS), 2010).)
